Consider four compounds from PubChem BioAssay.

The source made the active and inactive calls.

A short description of assay [1]: optical density shifts of acrAB sulA E. coli – strain DRC41, OD650, 48 h, E. coli filamentation inducer project, primary screen (AID 1152).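 Also: E. coli MC1000 strain DRC41 lacking acrAB efflux pump and sulA.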 To be noted: higher = more signal, called active from +8 up or from −8 down.
The nature of assay [2]: probe aLefty1 binding on compound microarray – biochemical, small-molecule microarray, 635/667 nm fluorescence, primary screen (AID 1153).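 Also: score merges spot fluorescence with signal-to-noise ratio from the scanned slide images.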 To be noted: higher = more signal.
The nature of assay [3]: plasmodial surface anion channel blockers, osmotic lysis – cell-based, P. falciparum Indochina, OD700, 1 h, primary screen (AID 1154). To be noted: P. falciparum Indochina infected RBC osmotic lysis, higher = more signal, called active from +8 up or from −8 down.
The nature of assay [4]: plasmodial surface anion channel blockers, osmotic lysis – cell-based, P. falciparum Indochina, OD700, 2 h, primary screen (AID 1155).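 Also: lysis reports solute entry through the parasite surface anion channel PSAC.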 To be noted: P. falciparum Indochina infected erythrocytes, higher = more signal, called active from +8 up or from −8 down.
Assay [5] is described as follows: changes in parasitized red cell lysis, either direction – P. falciparum Indochina, OD700, 3 h, PSAC antagonist project, primary screen (AID 1156). To be noted: P. falciparum-infected erythrocytes, osmotic lysis, higher = more signal, called active from +8 up or from −8 down.
Assay [6] can be described thus: plasmodial surface anion channel blockers, osmotic lysis – cell-based, P. falciparum Indochina, OD700, 18 h, primary screen (AID 1157). To be noted: P. falciparum Indochina infected erythrocytes, osmotic lysis OD700, 18 h; higher = more signal, called active from +8 up or from −8 down.
Assay [7] in a line: S6 kinase pathway phospho-S6 level changes – cell-based, A549, cytoblot, luminescence, serum-stimulated, primary screen (AID 1158).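 Also: serum-stimulated A549 lung adenocarcinoma cells; signal is phosphorylated S6 detected by cytoblot immunostaining with HRP secondary.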 To be noted: 5 h, higher = more signal.
The target in assay [8] is NADPH oxidase 2 (Homo sapiens) (UniProt P04839). The assay is described as follows: compounds shifting NOX2 Amplex Red fluorescence – cell-based, HEK293-NOX2, PMA-stimulated, NOX inhibitor project, primary screen (AID 1159). Also: test concentration not given here. To be noted: 45 min, higher = more signal, called active from +8 up or from −8 down.
Chain of NADPH oxidase 2 (Homo sapiens) (P04839 whole entry, looked up): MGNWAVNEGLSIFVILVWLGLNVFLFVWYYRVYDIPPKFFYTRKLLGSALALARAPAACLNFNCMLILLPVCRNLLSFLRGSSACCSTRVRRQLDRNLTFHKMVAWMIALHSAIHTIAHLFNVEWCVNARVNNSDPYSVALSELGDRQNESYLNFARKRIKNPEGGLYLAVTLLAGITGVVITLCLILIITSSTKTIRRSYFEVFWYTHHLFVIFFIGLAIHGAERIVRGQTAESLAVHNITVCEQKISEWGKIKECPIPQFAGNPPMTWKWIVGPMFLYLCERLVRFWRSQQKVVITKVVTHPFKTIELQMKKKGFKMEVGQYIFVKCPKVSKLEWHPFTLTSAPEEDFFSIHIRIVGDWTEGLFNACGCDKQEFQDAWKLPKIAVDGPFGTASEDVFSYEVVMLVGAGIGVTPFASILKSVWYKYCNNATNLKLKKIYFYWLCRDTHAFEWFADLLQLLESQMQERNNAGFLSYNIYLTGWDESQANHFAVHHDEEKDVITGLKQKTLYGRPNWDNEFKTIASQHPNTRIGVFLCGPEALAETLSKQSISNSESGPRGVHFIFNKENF
Assay [9] deals with NADPH oxidase 4 (Homo sapiens) (UniProt Q9NPH5). The assay is described as follows: compounds shifting NOX4 Amplex Red fluorescence – cell-based, HEK293-NOX4, tetracycline-induced, NOX inhibitor project, primary screen (AID 1160). To be noted: HEK293-NOX4, Amplex Red H2O2 fluorescence, 45 min; higher = more signal, called active from +8 up or from −8 down.
Chain of NADPH oxidase 4 (Homo sapiens) (Q9NPH5 whole entry, looked up): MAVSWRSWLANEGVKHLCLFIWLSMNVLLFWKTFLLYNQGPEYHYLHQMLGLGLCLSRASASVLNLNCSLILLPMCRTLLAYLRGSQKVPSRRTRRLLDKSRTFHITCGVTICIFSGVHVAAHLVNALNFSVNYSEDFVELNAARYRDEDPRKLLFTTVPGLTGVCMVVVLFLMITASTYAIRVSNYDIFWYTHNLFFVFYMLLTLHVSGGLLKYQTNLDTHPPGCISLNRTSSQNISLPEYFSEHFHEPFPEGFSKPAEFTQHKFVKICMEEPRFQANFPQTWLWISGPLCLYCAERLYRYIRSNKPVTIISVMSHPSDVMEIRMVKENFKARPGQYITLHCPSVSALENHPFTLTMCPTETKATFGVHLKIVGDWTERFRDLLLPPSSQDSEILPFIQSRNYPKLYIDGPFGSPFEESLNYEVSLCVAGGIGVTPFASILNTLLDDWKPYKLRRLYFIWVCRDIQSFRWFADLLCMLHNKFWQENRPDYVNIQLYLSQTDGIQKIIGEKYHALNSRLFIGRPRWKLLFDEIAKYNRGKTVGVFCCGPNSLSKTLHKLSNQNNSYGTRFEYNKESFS
The target in assay [10] is NADPH oxidase 5 (Homo sapiens) (UniProt Q96PH1). The assay is described as follows: compounds shifting NOX5 Amplex Red fluorescence – cell-based, HEK293-NOX5, NOX inhibitor project, primary screen (AID 1161). To be noted: HEK293-NOX5, ionomycin, 45 min, higher = more signal.
Chain of NADPH oxidase 5 (Homo sapiens) (Q96PH1 whole entry, looked up): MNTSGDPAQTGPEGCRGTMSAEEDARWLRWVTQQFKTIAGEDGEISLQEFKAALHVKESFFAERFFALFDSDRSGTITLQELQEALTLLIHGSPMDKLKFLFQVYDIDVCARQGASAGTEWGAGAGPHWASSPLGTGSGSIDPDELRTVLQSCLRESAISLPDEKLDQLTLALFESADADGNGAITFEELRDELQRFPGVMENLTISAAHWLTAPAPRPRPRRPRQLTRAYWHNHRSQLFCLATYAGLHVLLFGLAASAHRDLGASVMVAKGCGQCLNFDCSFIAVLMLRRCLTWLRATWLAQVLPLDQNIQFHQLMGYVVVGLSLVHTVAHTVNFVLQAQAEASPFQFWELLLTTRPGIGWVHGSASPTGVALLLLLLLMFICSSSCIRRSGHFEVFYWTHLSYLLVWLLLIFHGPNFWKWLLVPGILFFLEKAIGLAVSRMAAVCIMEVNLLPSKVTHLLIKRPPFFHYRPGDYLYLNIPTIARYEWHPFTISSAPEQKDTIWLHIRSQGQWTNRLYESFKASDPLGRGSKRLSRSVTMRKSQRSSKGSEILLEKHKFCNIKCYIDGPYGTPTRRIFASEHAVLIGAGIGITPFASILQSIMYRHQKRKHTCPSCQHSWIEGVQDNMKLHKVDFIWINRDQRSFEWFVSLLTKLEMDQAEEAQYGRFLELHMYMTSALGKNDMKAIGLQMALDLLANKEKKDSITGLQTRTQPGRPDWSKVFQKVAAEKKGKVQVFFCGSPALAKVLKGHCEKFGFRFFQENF
Assay [11] can be described thus: compound effects on lung adenocarcinoma cell viability – A549, calcein-AM fluorescence, 48 h, basal, profiling panel (AID 1162). Also: test concentration not given here. To be noted: higher = more signal.
The nature of assay [12]: compound effects on differentiated 3T3-L1 adipocyte viability – cell-based, 3T3-L1 adipocytes, calcein-AM fluorescence, 48 h, basal, profiling panel (AID 1163). Also: test concentration not given here. To be noted: 3T3-L1 adipocytes viability, higher = more signal.
Assay [13] is described as follows: compound effects on hepatocellular carcinoma cell viability – HepG2, calcein-AM fluorescence, 48 h, basal, profiling panel (AID 1164). Also: test concentration not given here. To be noted: higher = more signal.
Assay [14] can be described thus: compound effects on multiple myeloma cell viability – MM1S, calcein-AM fluorescence, 48 h, basal, profiling panel (AID 1165).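 Also: viability of MM1S multiple myeloma cells under basal unstimulated conditions; test concentration not given here.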 To be noted: higher = more signal.
Assay [15] in a line: calcein-AM signal in unstimulated myeloma cells – cell-based, calcein-AM fluorescence, 48 h, PK04 Diversity Set, profiling panel (AID 1166).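 Also: cells grown under basal conditions without added stimulus; test concentration not given here.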 To be noted: RPMI8226 myeloma viability, higher = more signal.
A short description of assay [16]: JC-1 mitochondrial signal, unstimulated HepG2 cells – cell-based, JC-1 fluorescence, 24 h, 100 nL compound, profiling panel (AID 1167). Also: test concentration not given here. To be noted: HepG2 mitochondrial potential, higher = more signal.
Assay [17] in a line: JC-1 mitochondrial signal, unstimulated adipocytes – cell-based, JC-1 fluorescence, 3T3-L1 adipocytes, 24 h, 100 nL compound, profiling panel (AID 1168). Also: test concentration not given here. To be noted: JC-1 mitochondrial fluorescence, higher = more signal, called active from +8 up or from −8 down.
Assay [18] is described as follows: JC-1 mitochondrial signal, unstimulated myeloma cells – cell-based, JC-1 fluorescence, RPMI8226, 24 h, 100 nL compound, profiling panel (AID 1169). Also: test concentration not given here. To be noted: JC-1 mitochondrial potential fluorescence, higher = more signal.
The nature of assay [19]: JC-1 mitochondrial signal, unstimulated MM1S myeloma – cell-based, JC-1 fluorescence, 24 h, 100 nL compound, profiling panel (AID 1170). Also: test concentration not given here. To be noted: MM1S mitochondrial potential, higher = more signal.
The nature of assay [20]: resazurin metabolic signal in A549 cells – cell-based, resazurin fluorescence, 24 h, PK04 Diversity Set, profiling panel (AID 1171). Also: test concentration not given here. To be noted: A549 viability, higher = more signal, called active from +8 up or from −8 down. On the technique in general: Alamar Blue is a resazurin reagent that responds to reducing activity.

In the case of `COCCOC(=O)N1C(=O)[C@@]2(c3cc(C#CCNC(N)=O)ccc31)[C@H](c1ccc(OCCO)cc1)N1[C@H](c3ccccc3)[C@H](c3ccccc3)OC(=O)[C@H]1[C@@H]2C(=O)Nc1nc2ccccc2s1`, the z-score in assay [1] is 2.28 (inactive); in assay [3] it was 2.66 (inactive); in [4] it was 1.67 (inactive); in assay [5], 0.73 (inactive); in assay [6], 1.24 (inactive); in [7] it was 0.652. For the same compound, the z-score in assay [8] was 0.398 (inactive); in [9], -0.211 (inactive); in [10] it was 1.12; in assay [11], 0.556; in assay [12], 1.49; in assay [13] it was -0.801. Moreover, the z-score in [14] was -0.139; in [15] it was -0.138; in assay [16] it was -3.18; in [17], 2.96 (inactive); in assay [18], -0.964; in assay [19] it was -1.56. For the same compound, in assay [20], the z-score was 0.708 (inactive). Moreover, the composite z-score in assay [2] worked out at 0.0844.
Regarding `CCCC[C@@H]1C[C@H]1[C@@H](NC(=O)c1cccs1)c1ccc(Cl)cc1`, the z-score was -1.06 (inactive) in assay [1]; 0.492 (inactive) in [3]; -0.696 (inactive) in assay [4]; 1.13 (inactive) in assay [5]; -1.93 (inactive) in assay [6]; 1.38 in assay [7]. Further, the z-score was -3.93 (inactive) in assay [8]; -6.76 (inactive) in assay [9]; -2.26 in [10]; -1.36 in assay [11]; 1.11 in [12]; -1.02 in assay [13]. Besides, the z-score in assay [14] was -0.992; in assay [15] it was -2.99; in [16] it was -1.16; in assay [17] it was 0.53 (inactive); in assay [18], -0.912; in [19] it was -0.53. Besides, in assay [20], the z-score is 0.6 (inactive). For the same compound, the composite z-score in assay [2] is -0.124.
Take `CCCC=C(CCC)[C@@H](NS(=O)(=O)c1ccc(C(F)(F)F)cc1)c1ccc(-c2ccccc2)cc1`: the z-score in [1] was -1.78 (inactive); in assay [3], 2.51 (inactive); in [4] it was 0.329 (inactive); in assay [5], -0.516 (inactive); in [6] it was 0.543 (inactive); in [7], 1.47. Also, the z-score in [8] was -1.57 (inactive); in assay [9], -0.618 (inactive); in [10], 2.7; in [11], -0.91; in [12] it was -0.988; in assay [13], -0.396. For the same compound, the z-score in assay [14] is -0.5; in assay [15], -2.65; in assay [16] it was 0.285; in assay [17] it was 0.33 (inactive); in assay [18], 0.342; in [19], -1.15. The z-score in [20] is 2.3 (inactive). Besides, in assay [2], the composite z-score was found to be 0.448.
Consider `NC(=O)NCC#Cc1ccc2c(c1)[C@]1(C(=O)N2)[C@H](C(=O)N2CCCCCCC2)[C@H]2C(=O)O[C@H](c3ccccc3)[C@H](c3ccccc3)N2[C@@H]1c1ccccc1OCCO`, for which the z-score in assay [1] is 1.43 (inactive); in [3], 0.833 (inactive); in assay [4] it was 0.483 (inactive); in assay [5] it was 1.8 (inactive); in assay [6], 0.148 (inactive); in assay [7], 0.421. For the same compound, the z-score in [8] is 2 (inactive); in [9], 1.36 (inactive); in [10], 0.881; in assay [11] it was -0.21; in assay [12], 1.36; in assay [13] it was -0.0395. For the same compound, the z-score in assay [14] was -2.48; in assay [15], -0.583; in assay [16], -1.25; in assay [17] it was 1.03 (inactive); in assay [18], -0.56; in assay [19], -0.693. The z-score in [20] is 1.28 (inactive). Besides, in [2], the composite z-score was 2.79.
